Holding throughout (test): DAPPL (digital affinity profiling via proximity ligation, sequencing); 10 mM Tris-HCl pH 7.5, 50 mM NaCl, 1 mM DTT, 4% glycerol, room temperature, 30 min; GST-TFs on glutathione beads, 16-mer random dsDNA library, 0.1% formaldehyde crosslink after washing; high values mean tight binding
One assay has as its target T1, FLI1 (Homo sapiens, UniProt Q01543 1-452).
T1 sequence: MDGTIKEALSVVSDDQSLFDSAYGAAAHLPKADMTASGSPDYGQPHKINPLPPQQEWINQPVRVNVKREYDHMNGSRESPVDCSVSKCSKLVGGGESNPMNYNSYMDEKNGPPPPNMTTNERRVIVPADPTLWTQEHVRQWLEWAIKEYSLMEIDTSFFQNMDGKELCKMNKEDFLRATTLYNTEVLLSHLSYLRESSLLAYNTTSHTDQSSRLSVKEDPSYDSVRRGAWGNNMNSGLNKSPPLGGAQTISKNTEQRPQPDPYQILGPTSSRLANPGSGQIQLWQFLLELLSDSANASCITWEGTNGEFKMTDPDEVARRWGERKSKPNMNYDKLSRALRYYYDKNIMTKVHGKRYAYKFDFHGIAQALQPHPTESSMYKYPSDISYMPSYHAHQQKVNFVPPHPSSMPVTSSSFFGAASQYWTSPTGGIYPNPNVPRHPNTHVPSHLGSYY
The note with it: protein: recombinant; tags: N-terminal GST; dsDNA, one strand shown. Put shortly: (§1)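 In yeast, human transcription factors were expressed with a GST fusion, then pulled down on glutathione beads and given DNA barcodes. Pooled with a tag-only sample, they were exposed to 200 nmole of a 16-mer random double-stranded DNA library (Tris/NaCl/DTT/glycerol buffer, room temperature, 30 min), washed, crosslinked with 0.1% formaldehyde, proximity-ligated using BsaI/T4 ligase for 1 h at 37 °C, PCR-amplified and read on an Illumina NextSeq500. Each hexamer's frequency of reads for a factor, divided by the matching frequency for the tag-only sample, gives the binding signal.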

Another assay concerns the target T2, ELK1 (Homo sapiens, UniProt P19419 1-428).
T2 sequence: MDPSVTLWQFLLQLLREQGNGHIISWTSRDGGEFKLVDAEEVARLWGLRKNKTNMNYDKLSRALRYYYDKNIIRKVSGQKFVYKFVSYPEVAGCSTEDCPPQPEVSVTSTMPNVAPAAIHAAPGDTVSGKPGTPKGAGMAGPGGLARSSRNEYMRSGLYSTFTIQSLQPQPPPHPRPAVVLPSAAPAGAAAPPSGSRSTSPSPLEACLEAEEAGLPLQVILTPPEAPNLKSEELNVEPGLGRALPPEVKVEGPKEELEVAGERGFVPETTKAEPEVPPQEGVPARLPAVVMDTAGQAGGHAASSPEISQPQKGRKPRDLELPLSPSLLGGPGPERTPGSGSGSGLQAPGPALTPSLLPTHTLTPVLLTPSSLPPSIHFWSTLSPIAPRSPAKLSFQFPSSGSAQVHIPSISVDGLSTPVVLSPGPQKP
The note with it: protein: recombinant; tags: N-terminal GST; dsDNA, one strand shown. Put shortly: as §1

A further assay concerns the target T3, GABPA (Homo sapiens, UniProt Q06546 1-454).
T3 sequence: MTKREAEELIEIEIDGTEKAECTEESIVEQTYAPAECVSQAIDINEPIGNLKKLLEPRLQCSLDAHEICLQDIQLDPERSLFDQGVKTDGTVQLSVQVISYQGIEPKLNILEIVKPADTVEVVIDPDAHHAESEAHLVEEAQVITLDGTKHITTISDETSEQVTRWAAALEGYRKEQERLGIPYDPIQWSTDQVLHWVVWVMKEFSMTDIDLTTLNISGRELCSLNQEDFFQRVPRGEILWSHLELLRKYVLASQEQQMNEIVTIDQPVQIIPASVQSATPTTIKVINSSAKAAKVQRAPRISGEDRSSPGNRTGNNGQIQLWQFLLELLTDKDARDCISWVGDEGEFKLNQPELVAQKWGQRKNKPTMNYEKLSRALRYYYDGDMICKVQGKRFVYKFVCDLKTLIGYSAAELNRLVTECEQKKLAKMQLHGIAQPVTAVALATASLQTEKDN
The note with it: protein: recombinant; tags: N-terminal GST; dsDNA, one strand shown. Put shortly: as §1

For a further assay, the target named is T4, ERG (Homo sapiens, UniProt P11308 1-479).
T4 sequence: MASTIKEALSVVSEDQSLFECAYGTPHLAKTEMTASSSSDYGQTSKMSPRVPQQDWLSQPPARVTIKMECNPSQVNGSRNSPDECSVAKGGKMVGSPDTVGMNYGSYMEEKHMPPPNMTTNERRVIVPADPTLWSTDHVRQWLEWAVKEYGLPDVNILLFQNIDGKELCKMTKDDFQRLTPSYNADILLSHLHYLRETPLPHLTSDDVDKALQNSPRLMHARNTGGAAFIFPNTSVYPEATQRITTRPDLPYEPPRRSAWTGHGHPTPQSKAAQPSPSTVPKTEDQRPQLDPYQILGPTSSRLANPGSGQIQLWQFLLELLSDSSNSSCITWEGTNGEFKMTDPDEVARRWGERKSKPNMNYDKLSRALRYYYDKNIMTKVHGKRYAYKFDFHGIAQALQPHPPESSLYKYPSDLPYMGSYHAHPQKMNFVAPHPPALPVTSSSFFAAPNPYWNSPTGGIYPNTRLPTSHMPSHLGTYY
The note with it: protein: recombinant; tags: N-terminal GST; dsDNA, one strand shown. The method, boiled down:
as §1

Another assay deals with ELF1 (Homo sapiens, UniProt P32519 1-619). The conditions noted are these: protein: recombinant; tags: N-terminal GST; dsDNA, one strand shown. The method, boiled down: as §1
The target of a further assay is T5, EHF (Homo sapiens, UniProt Q9NZC4 1-300).
T5 sequence: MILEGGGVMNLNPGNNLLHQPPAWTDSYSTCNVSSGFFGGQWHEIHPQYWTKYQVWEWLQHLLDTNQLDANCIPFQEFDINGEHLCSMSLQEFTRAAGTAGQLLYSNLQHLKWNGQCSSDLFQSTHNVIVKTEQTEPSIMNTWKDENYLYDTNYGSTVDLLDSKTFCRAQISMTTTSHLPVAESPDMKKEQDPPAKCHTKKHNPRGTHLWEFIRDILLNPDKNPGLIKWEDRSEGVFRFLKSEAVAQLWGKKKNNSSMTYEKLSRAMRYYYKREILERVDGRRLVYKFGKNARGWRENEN
The note with it: protein: recombinant; tags: N-terminal GST; dsDNA, one strand shown. The method, boiled down: as §1

The next assay has as its target SPI1 (Homo sapiens, UniProt P17947 1-270). The note with it: protein: recombinant; tags: N-terminal GST; dsDNA, one strand shown. Put shortly: as §1
For a further assay, the target named is SPIB (Homo sapiens, UniProt Q01892 1-262). The note with it: protein: recombinant; tags: N-terminal GST; dsDNA, one strand shown. The method, boiled down:
as §1

In another assay the target is T6, FEV (Homo sapiens, UniProt Q99581 1-238).
T6 sequence: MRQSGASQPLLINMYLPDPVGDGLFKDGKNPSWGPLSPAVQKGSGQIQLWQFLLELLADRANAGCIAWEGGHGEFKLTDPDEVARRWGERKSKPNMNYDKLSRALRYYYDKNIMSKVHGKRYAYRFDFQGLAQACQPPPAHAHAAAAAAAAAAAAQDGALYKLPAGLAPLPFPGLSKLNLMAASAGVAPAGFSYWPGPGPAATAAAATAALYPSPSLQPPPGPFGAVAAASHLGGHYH
The conditions noted are these: protein: recombinant; tags: N-terminal GST; dsDNA, one strand shown. The method, boiled down:
as §1

The target in a further assay is ETV5 (Homo sapiens, UniProt P41161 1-510). The conditions noted are these: protein: recombinant; tags: N-terminal GST; dsDNA, one strand shown. Put shortly: as §1
A further assay has as its target HSF1 (Homo sapiens, UniProt Q00613 1-529). The note with it: protein: recombinant; tags: N-terminal GST; chain copies: 3; dsDNA, one strand shown. Put shortly:
as §1

The target in another assay is T7, SPIC (Homo sapiens, UniProt Q8N5J4 1-248).
T7 sequence: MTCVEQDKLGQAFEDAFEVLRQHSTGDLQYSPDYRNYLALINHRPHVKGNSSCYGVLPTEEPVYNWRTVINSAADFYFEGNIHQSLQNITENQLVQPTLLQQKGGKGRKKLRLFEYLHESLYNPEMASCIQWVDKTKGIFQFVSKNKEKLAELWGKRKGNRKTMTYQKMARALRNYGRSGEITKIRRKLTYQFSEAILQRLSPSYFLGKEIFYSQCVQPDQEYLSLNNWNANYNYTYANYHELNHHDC
The note with it: protein: recombinant; tags: N-terminal GST; dsDNA, one strand shown. Put shortly:
as §1

The target of a further assay is ELF4 (Homo sapiens, UniProt Q99607 1-663). The conditions noted are these: protein: recombinant; tags: N-terminal GST; dsDNA, one strand shown. Put shortly:
as §1

A further assay deals with T8, ELK4 (Homo sapiens, UniProt P28324-2 1-405).
T8 sequence: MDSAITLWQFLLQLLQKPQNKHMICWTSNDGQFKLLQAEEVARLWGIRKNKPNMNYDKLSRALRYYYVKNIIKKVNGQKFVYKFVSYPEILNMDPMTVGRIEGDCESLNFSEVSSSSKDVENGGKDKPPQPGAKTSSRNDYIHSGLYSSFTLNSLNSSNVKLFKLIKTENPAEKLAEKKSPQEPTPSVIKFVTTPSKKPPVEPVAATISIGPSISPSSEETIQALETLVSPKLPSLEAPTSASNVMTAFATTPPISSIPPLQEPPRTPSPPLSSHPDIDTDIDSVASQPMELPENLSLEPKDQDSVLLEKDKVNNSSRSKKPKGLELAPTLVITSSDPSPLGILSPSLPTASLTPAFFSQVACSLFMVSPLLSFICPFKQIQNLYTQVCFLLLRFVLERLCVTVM
The note with it: protein: recombinant; tags: N-terminal GST; dsDNA, one strand shown. Put shortly: as §1

A further assay addresses T9, ETV2 (Homo sapiens, UniProt O00321 1-342).
T9 sequence: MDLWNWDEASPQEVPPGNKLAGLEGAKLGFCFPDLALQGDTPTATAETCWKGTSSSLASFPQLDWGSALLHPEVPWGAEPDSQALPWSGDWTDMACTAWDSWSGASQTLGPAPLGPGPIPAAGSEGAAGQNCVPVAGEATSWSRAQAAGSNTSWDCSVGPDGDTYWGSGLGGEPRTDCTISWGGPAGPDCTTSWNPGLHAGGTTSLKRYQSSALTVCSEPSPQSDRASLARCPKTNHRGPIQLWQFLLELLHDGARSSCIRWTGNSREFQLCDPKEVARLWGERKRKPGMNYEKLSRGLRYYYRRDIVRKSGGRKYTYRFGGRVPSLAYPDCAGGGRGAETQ
The note with it: protein: recombinant; tags: N-terminal GST; dsDNA, one strand shown. Put shortly: as §1

For another assay, the target named is T10, ELF3 (Homo sapiens, UniProt P78545 1-371).
T10 sequence: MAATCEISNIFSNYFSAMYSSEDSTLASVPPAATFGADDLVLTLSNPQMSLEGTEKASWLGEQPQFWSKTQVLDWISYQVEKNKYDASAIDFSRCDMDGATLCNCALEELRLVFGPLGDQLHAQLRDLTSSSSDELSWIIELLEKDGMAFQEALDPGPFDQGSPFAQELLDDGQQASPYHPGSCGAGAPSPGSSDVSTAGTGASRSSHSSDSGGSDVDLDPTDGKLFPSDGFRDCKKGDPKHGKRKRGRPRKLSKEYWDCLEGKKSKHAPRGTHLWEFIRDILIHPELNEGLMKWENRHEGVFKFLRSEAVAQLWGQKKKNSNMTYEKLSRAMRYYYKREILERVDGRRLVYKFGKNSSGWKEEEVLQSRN
The note with it: protein: recombinant; tags: N-terminal GST; dsDNA, one strand shown. The method, boiled down:
as §1

The next assay addresses CRX (Homo sapiens, UniProt O43186 1-299). The conditions noted are these: protein: recombinant; tags: N-terminal GST; dsDNA, one strand shown. Put shortly: as §1
Another assay concerns the target ETV1 (Homo sapiens, UniProt P50549 1-477). The conditions noted are these: protein: recombinant; tags: N-terminal GST; dsDNA, one strand shown. The method, boiled down: as §1

Chain of ETV1 (P50549 whole entry): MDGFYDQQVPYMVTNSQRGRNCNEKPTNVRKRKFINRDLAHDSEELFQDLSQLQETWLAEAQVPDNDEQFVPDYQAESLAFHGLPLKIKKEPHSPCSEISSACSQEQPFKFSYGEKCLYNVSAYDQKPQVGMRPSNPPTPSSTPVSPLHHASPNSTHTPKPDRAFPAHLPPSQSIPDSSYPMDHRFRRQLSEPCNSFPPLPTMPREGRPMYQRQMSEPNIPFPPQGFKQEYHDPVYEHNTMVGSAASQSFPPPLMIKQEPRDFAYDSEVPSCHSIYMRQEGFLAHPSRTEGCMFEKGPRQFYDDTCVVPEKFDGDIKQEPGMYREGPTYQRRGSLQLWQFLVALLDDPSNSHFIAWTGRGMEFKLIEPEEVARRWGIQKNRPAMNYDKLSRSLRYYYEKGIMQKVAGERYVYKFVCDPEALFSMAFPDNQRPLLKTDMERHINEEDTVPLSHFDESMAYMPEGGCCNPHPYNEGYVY
Chain of SPIB (Q01892 whole entry): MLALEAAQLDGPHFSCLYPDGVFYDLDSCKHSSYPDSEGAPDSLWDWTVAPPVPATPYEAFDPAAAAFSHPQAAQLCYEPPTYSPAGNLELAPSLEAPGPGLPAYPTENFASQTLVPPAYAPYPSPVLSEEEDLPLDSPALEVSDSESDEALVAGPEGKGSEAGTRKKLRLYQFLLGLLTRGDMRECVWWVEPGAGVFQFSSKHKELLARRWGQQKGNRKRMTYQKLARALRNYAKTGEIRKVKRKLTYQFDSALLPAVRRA
Chain of HSF1 (Q00613 whole entry): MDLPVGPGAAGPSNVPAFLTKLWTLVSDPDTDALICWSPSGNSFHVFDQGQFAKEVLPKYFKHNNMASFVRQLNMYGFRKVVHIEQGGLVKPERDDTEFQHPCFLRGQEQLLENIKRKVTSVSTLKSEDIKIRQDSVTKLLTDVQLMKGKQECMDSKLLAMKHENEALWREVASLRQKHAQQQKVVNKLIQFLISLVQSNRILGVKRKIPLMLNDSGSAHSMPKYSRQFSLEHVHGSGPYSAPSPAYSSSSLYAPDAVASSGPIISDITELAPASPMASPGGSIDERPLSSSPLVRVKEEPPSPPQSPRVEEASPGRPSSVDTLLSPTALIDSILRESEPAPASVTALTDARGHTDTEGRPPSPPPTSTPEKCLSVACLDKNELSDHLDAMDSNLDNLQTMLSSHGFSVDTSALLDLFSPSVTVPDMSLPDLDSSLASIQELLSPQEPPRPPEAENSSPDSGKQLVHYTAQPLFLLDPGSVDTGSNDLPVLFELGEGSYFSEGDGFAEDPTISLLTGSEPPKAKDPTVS
Chain of ELF4 (Q99607 whole entry): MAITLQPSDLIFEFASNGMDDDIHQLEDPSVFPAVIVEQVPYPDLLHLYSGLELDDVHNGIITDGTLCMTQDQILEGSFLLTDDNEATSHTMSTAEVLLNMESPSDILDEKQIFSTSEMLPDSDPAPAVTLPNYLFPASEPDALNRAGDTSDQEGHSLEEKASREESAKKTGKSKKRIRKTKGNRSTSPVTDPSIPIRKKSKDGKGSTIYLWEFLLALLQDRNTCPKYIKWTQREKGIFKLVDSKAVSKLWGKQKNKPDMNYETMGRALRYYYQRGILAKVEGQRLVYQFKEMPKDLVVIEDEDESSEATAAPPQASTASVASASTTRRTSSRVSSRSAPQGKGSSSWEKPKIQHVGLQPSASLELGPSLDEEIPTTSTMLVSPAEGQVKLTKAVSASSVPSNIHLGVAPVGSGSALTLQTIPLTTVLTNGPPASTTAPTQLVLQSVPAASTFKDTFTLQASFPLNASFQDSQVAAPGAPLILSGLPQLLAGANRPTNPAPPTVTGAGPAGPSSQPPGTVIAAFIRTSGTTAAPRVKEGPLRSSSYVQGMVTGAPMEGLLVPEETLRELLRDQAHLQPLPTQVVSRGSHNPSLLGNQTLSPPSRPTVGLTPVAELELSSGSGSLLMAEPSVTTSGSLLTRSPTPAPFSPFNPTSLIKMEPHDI
Chain of ELF1 (P32519 whole entry): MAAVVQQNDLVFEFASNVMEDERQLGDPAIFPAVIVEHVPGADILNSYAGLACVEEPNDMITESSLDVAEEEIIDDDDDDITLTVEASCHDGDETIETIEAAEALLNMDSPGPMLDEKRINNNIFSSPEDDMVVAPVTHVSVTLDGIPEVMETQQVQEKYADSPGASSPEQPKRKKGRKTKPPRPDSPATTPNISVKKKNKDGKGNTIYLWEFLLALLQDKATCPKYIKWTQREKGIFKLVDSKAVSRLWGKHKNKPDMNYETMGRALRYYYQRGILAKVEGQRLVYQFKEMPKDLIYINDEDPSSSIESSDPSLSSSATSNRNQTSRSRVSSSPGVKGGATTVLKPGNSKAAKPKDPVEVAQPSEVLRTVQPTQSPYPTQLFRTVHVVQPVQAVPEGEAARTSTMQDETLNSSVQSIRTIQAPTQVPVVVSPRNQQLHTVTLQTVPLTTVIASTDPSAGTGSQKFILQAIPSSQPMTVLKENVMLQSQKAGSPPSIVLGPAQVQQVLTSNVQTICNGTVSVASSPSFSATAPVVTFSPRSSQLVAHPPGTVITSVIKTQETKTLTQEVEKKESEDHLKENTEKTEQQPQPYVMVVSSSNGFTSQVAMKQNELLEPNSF
Chain of CRX (O43186 whole entry): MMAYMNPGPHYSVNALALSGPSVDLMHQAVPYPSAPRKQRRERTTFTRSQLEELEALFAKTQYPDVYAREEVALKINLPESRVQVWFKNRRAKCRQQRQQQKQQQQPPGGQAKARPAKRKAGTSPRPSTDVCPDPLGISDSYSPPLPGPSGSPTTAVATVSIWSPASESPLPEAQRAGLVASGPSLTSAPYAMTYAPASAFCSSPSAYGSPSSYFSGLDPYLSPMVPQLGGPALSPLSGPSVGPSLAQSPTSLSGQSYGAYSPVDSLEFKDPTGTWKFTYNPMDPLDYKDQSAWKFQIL
Chain of ETV5 (P41161 whole entry): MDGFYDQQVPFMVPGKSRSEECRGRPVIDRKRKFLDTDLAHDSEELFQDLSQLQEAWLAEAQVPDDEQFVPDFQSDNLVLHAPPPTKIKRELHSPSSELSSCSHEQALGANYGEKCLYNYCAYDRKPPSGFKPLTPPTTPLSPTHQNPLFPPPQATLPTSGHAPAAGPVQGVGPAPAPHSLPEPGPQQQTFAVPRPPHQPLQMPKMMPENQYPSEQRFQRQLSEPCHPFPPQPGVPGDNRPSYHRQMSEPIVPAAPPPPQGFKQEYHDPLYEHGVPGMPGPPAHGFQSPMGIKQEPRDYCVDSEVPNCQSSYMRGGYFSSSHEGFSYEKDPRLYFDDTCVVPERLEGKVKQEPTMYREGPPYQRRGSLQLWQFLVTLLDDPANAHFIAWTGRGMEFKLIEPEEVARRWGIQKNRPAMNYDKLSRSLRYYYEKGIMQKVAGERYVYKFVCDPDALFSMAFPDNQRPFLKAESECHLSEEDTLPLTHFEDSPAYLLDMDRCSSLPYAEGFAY

Regarding TCAATT, the binding signal with FLI1 is 1.09 fold enrichment (6-mer frequency, TF over GST control); with ELK1, 1.06 fold enrichment (6-mer frequency, TF over GST control); with GABPA, 1.19 fold enrichment (6-mer frequency, TF over GST control); in the assay with ERG it was 1.16 fold enrichment (6-mer frequency, TF over GST control); with ELF1, 1.16 fold enrichment (6-mer frequency, TF over GST control); with EHF, 1.12 fold enrichment (6-mer frequency, TF over GST control). Moreover, the binding signal is 1.18 fold enrichment (6-mer frequency, TF over GST control) with SPI1; 1.29 fold enrichment (6-mer frequency, TF over GST control) in the assay with SPIB; 1.16 fold enrichment (6-mer frequency, TF over GST control) in the assay with FEV; 1.21 fold enrichment (6-mer frequency, TF over GST control) with ETV5; 1.1 fold enrichment (6-mer frequency, TF over GST control) with HSF1; 1.14 fold enrichment (6-mer frequency, TF over GST control) in the assay with SPIC. The binding signal with ELF4 was 1.18 fold enrichment (6-mer frequency, TF over GST control); with ELK4, 1.08 fold enrichment (6-mer frequency, TF over GST control); in the assay with ETV2, 1.24 fold enrichment (6-mer frequency, TF over GST control); with ELF3 it was 1.12 fold enrichment (6-mer frequency, TF over GST control); with CRX, 1.17 fold enrichment (6-mer frequency, TF over GST control); with ETV1 it was 1.14 fold enrichment (6-mer frequency, TF over GST control).

These data come from publication PMC7862700, “An all-to-all approach to the identification of sequence-specific readers for epigenetic DNA modifications on cytosine”.
